The list is not random: actives were taken first. Their share in the collection is about 6.1%.
Gal4-VP16 FLuc = Gal4-VP16 reporter inhibition counter-screen | Drosophila S2 Gal4-VP16 UAS-luciferase, luminescence, 20 h | Potency, µM (top dose mostly 53.6 µM), for inactives: at the top dose activity, negative = inhibition, most hits filed as inhibitors | hit rate 3.5% among 310,000 | AID 2546;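 further: Gal4-VP16 expression switched on by copper sulfate through the metallothionein promoter; on the % scale 0 is the no-effect control and ±100 the full control effect; nearly all actives have a fitted effect of over 50% in size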
ATXN2 expr inh = ATXN2 expression inhibition. HEK-293 ATXN2-luciferase reporter, luminescence, 24 h. Potency, µM (series often up to 57 µM), for inactives: at the highest dose activity change, negative = inhibition, hits mostly inhibitors. hit rate 0.72% among 360,000. AID 1745845; further: on the % scale 0 is the no-effect control and ±100 the full control effect; nearly all actives have a fitted effect of over 55% in size
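ATXN2-luciferase reporter cells (luciferase flanked by upstream and downstream ATXN2 gene portions) were treated 24 h at 37 °C with compounds at up to 57 uM. SteadyGlo luminescence gave expression; GF-AFC fluorescence gave viability.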
HepG2 viability = HepG2 cytotoxicity, counter-screen for TGF-b inhibitors; HepG2 CAGA-GFP viability, ATP luminescence, 18 h; Potency, µM (highest dose often 46.1 µM), for the others: at the highest dose activity change, negative = cytotoxicity, most hits filed as cytotoxic; hit rate 0.76% among 410,000; AID 588856
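CellTiter-Glo luminescence gave cytotoxicity after 18 hours at 37 degrees C. The cells were HepG2 CAGA-GFP in 1% FBS DMEM, stimulated with 500 pg/mL TGF-beta after compound addition. %Activity was normalised to no-cell wells (complete cell-killing) and DMSO (no toxicity), and curves were fitted and classified.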
ATXN viability = viability counter-screen for ATXN expression inhibitors. S2 cells (HEK-293 line with an ATXN2-luciferase reporter) viability, CellTiter-Fluor protease fluorescence, 24 h. Potency, µM (titrated, usually from 56.7 µM), most hits filed as cytotoxic. hit rate 0.49% among 400,000; further: nearly all actives have a fitted effect of over 40% in size
TGFb inhibitor = inhibitors of TGF-b signaling | HepG2 CAGA-GFP TGF-b/SMAD3 reporter, GFP fluorescence, 18 h; TGF-beta stimulated, 500 pg/mL final | Potency, µM (highest dose often 46.1 µM), for the others: top-dose activity, negative = inhibition, most hits filed as inhibitors | hit rate 1.2% among 410,000; further: on the % scale 0 is the no-effect control and ±100 the full control effect; nearly all actives have a fitted effect of over 65% in size
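HEPG2 CAGA-GFP, 1000 cells/well; 2 h settle, 37 C; cpd via pin tool; TGF-b 500 pg/mL final; 18 h, 37 C; GFP imaging ex488/em500-530; %Activity normalised to -TGF-b and +DMSO controls; CRC fit, curve class.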
RORgamma inh = inhibitors of mouse ROR gamma transcriptional activity | hit rate 5.4% among 310,000 | Potency, µM (titrated, usually from 53.6 µM), for inactives: at the top dose activity change, negative = inhibition, hits mostly inhibitors | AID 2551 | Drosophila S2 Gal4-RORgamma UAS-luciferase reporter, 20 h; further: on the % scale 0 is the no-effect control and ±100 the full control effect; nearly all actives have a fitted effect of over 60% in size
Target sequence (P51450 whole entry, looked up, the tested form may be a part): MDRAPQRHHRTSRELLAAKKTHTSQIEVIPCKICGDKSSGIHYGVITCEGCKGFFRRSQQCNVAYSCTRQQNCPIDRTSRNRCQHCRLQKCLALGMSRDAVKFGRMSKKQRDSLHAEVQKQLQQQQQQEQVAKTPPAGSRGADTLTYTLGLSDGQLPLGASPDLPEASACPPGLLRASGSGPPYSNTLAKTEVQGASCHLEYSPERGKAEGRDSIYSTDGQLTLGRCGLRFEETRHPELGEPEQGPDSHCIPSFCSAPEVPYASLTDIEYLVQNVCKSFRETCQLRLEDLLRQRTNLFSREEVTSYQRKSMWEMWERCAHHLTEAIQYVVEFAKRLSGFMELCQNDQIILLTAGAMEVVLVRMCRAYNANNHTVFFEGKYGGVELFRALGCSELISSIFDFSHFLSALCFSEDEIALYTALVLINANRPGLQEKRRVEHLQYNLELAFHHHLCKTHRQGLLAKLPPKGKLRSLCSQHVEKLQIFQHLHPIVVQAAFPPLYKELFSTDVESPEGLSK
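A Gal4/UAS one-hybrid system in insect cells: metallothionein-promoter Gal4–ROR gamma fusion plus Photinus luciferase reporter. Copper sulfate 700 uM final, 20 hr ambient incubation, luminescent detection after 10 min with reagent.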
* hit, by the source's call; i = inactive; ? = inconclusive; / = no result given; [ ] = remark or other dose. The call rests on the fitted dose curve; in most records, active means well fitted curve in the direction sought with a large enough effect; inconclusive means small, poorly fitted or top-dose-only effect, or another doubt; inactive means no such curve, though single readings can be large; an effect the other way counts as inactive or inconclusive. Potency means the concentration at half of the fitted maximal effect.

SMILES	Gal4-VP16 FLuc	ATXN2 expr inh	HepG2 viability	ATXN viability	TGFb inhibitor	RORgamma inh
OC1(c2cccnc2)CCN(Cc2ccc3c(c2)CN(Cc2cccc4nccnc24)CCO3)CC1	/	/	/	i	/	/
O=S(=O)(NNc1ncc(C(F)(F)F)cc1Cl)c1ccc(F)cc1F	/	/	-30.2%	/	-1.2%	/
O=c1c2c(-c3ccccc3)csc2nc2c3ccccc3c(NCCN3CCOCC3)nn12	3.16µM*	?	-3.7%	/	-0.3%	1.58µM*
CC1(C)Nc2ccc(O)cc2-c2c1ssc2=S	?	2.2%	2.1%	?	-23.7%	8.91µM*
CC(=O)Nc1ccc(S(=O)(=O)N(C)Cc2ccccc2)cc1	24.7%	0.1%	-6.6%	i	11.1%	?
COc1ccc(CNC(=O)c2cc(-c3cccc(Cl)c3)on2)cc1	/	-15.7%	-34.0%	?	-25.3%	/
COc1ccc(/C=C/C(=O)NC(=S)NNC(=O)c2c(-c3ccccc3)noc2C)cc1	5.01µM*	-18.2%	0.5%	i	-0.7%	3.16µM*
CCOc1ccccc1-c1ccc(C(=O)O)s1	-18.4%[96.6 µM]	/	/	/	/	12.9%[96.6 µM]
COCc1n[nH]c(=S)n1-c1ccccc1	1.2%	1.7%	-2.7%	i	4.6%	-11.2%
Cc1cc(N2CCOCC2)n2nc(-c3cccc(F)c3)cc2n1	1.3%	-22.7%	-13.8%	i	-2.9%	-26.1%
Cc1cccc(C)c1-n1ncc(C(=O)N2CCN(c3ccccc3)CC2)c1C1CCN(C(=O)OC(C)(C)C)CC1	/	12.7%	7.1%	i	-2.8%	/
CC(=O)N(Cc1ccc2c(c1)OCO2)Cc1cc2ccc(C)cc2nc1-c1cccc(C)c1	/	/	/	i	/	/
COc1ccc(-c2cc(-c3ccc(C)cc3)n[nH]2)c(O)c1	20µM*	/	-38.7%	?	?	2.51µM*
CC1=NN(C(=O)c2ccccc2)C(O)(c2ccc(Br)cc2)C1 (configuration not stated)	?	-37.9%	-21.0%	i	?	7.94µM*
CN(C)C(=O)[C@@H]1C[C@@H](Sc2nc3ccccc3[nH]2)CN1Cc1ccnc2ccccc12	/	/	/	i	/	/
CCOc1ccc(C2c3c(-c4ccc(C)cc4)n[nH]c3C(=O)N2c2ccc(Cl)cc2)cc1 (configuration not stated)	/	-27.7%	12.6µM*	/	4.47µM*	/
O=C([C@@H]1C[C@@H](Sc2nc3ccccc3[nH]2)CN1CC1CCCCC1)N1CCOCC1	/	/	/	i	/	/
CCCCn1c(-c2csc3ccccc23)n[nH]c1=S	?	12.5%	-9.4%	i	1.0%	7.94µM*
c1ccc(-c2nnc(-c3ccccn3)c(-c3ccccn3)n2)nc1	7.3%	-10.2%	-2.5%	i	6.8%	-2.7%
Cc1onc(-c2ccccc2Cl)c1C(=O)NC(=S)Nc1ccc(C(C)(C)C)cc1	12.6µM*	/	-43.9%	i	?	7.94µM*
COc1ccc(Cc2nnc(N/N=C/c3ccc(O)cc3)[nH]c2=O)cc1OC	3.98µM*	1.58µM*	-5.8%	?	?	2.24µM*
CCCN1CCN(C(=S)NCc2ccc(Cl)cc2)CC1	-7.8%	6.6%[11.3 µM]	-1.2%	i	1.6%	-7.6%
Cc1ccc(C(=O)N[C@@H](C)CN2C3=NC[C@H](C(C)C)N3C[C@H]2Cc2ccc(O)cc2)cc1Br	?	?	-35.4%	?	?	?
